# DT40 TDP1 CPT – DT40-hTDP1 cell growth loss with CPT | chicken DT40 Tdp1-/-;hTDP1 cells + 20 nM CPT, ATP luminescence, 48 h | Potency, µM (top dose mostly 46.2 µM), without a hit: top-dose activity change, negative = growth inhibition, hits mostly inhibitors | hit rate 12% among 420,000 | AID 686979; also: potency is read from the fitted curve at half-maximal effect; % is scaled to controls: 0 for no effect and ±100 for the full control effect; nearly all actives have a fitted effect of over 55% in size
#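 Chicken DT40 Tdp1-/- cells complemented with human TDP1, 400 cells/well, exposed to compounds plus 20 nM camptothecin for at least 48 h at 37 C; viability read as ATP content by CellTiter-Glo luminescence.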
# ClpP mod – qHTS Assay for Activators of ClpP; ATP-dependent Clp protease proteolytic subunit (Bacillus subtilis (strain 168)), P80244; purified B. subtilis ClpP, FRET peptide cleavage, 20 min; Potency, µM (series often up to 57.5 µM), inactives show at the highest dose activity change, negative = active; hit rate 1.9% among 340,000; AID 651965, 2013; active = well fitted falling curve with a large enough effect; inconclusive = small, poorly fitted or top-dose-only effect; inactive = no such curve, though single readings can be large or run the other way; also: potency is read from the fitted curve at half-maximal effect; the source files actives as falling curves though it sought activators and does not explain the sign; nearly all actives have a fitted effect of over 65% in size
#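 Buffer: 100 mM Tris/HCl pH8, 100 mM KCl, 0.05% low protease BSA, 2.5% glycerol, 0.01% Tween-20. ClpP 10 microg/mL final; 20 min RT; delta FRET normalized to ADEP and DMSO controls.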
# DT40 TDP1 no CPT – qHTS for Inhibitors of human tyrosyl-DNA phosphodiesterase 1 (TDP1): qHTS in cells in absence of CPT. DT40 Tdp1-/- hTDP1 cells, no CPT, ATP luminescence, 48 h. Potency, µM (highest dose often 46.2 µM), for inactives: at the top dose activity change, negative = growth inhibition, actives largely listed as inhibitors. hit rate 15% among 420,000. AID 686978, 2013; also: potency is read from the fitted curve at half-maximal effect; % is scaled to controls: 0 for no effect and ±100 for the full control effect; nearly all actives have a fitted effect of over 55% in size
#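 Compound effects on proliferation are scored in DT40 Tdp1-/-;hTDP1 cells in the absence of CPT. ATP levels (CellTiter-Glo luminescence) are recorded after a ≥48 hr, 37 °C incubation.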
# D3 ag – activates the human D3 dopamine receptor | hit rate 0.58% among 410,000 | D3R DiscoveRx beta-arrestin cells, luminescence, 90 min | P35462 | max activation, % | AID 652048; in the data active = max activation above about 30%; also: 0% is about no effect
#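 Cells at 1500/well, incubated overnight, then treated with pinned compounds (dopamine as control) for 90 min at 37 degrees C. DiscoveRx reagent added for 30 - 60 minutes at room temperature; luminescence read.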
# IL1B secr inh – inhibitors of inflammasome signaling (IL-1 beta secretion). THP-1 LPS/ATP IL-1B secretion, AlphaLISA, 16 h; stronger effect = lower value. activity change, % at 57.5 µM. hit rate 4.7% among 360,000; in the data active = activity change below about -50%; inconclusive = mostly about -30% to -49%; also: % is scaled to controls: 0 for no effect and ±100 for the full control effect
#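 THP-1 cells pretreated 1 hr with compounds (up to 57.5 uM final), then stimulated with LPS (250 ng/mL final) plus ATP (1.25 mM final); secreted IL-1B measured by AlphaLISA after 16 hr, decreased signal indicating inhibition.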
# DRD3 antagonist – antagonists of human D3 dopamine receptor. D3R cells, DiscoveRx beta-arrestin luminescence, antagonist mode; stronger effect = lower value. max response, negative = inhibition, %. hit rate 2.5% among 360,000. AID 652054; in the data active = max response below about -50%; inconclusive = no clear call, values can overlap the other calls; also: % is scaled to controls: 0 for no effect and ±100 for the full control effect
#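 Cells expressing the human receptor were seeded at 1500 cells/well, incubated overnight at 37 degrees C in 5% CO2, then exposed to library compounds with dopamine controls for 90 minutes at 37 degrees C before luminescent detection.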
# * marks the source's active call; other numbers are inactive results; ? = inconclusive; / = no result shown. Rows were chosen to be rich in hits. Some 21% of all compounds tested hit in one or more screens of this group. Unless noted, calls follow the shape of the dose curve; as a rule, active = well fitted inhibition curve with a large enough effect; inconclusive = small, poorly fitted or top-dose-only effect; inactive = flat fitted curve, though single readings scatter.
SMILES,DT40 TDP1 CPT,ClpP mod,DT40 TDP1 no CPT,D3 ag,IL1B secr inh,DRD3 antagonist
Cc1cc(C)c(C(N)=O)c(SCC(=O)c2cc(C)n(-c3cc(C)on3)c2C)n1,1.2µM*,-1%,0.52µM*,20,23,36
CCCCCCN1N=C(C)C(C(=O)c2ccc(Cl)cc2)C1=O (configuration not stated),?,2%,?,2,17,-83*
CCCCNS(=O)(=O)c1cc(-c2nn(C)c(=O)c3ccccc23)ccc1C,?,-4%,-1%,1,-65*,-2
Cc1cc(O)c(C(C)C)cc1N=Cc1ccccc1O,3.7µM*,-3%,4.6µM*,-14,-10,-25
COc1ccc(OCc2cc(C(=O)N(C)Cc3cnccn3)no2)c(Cl)c1,5%,-2%,-1%,-7,38,-14
CCOc1ccc(NS(=O)(=O)c2ccc3c4c(cccc24)C(=O)N3)cc1,16µM*,0%,?,-9,/,/
Cc1ccccc1-n1cc(C(=O)c2cc(Cl)ccc2O)cc(C#N)c1=O,?,64%,12µM*,-4,0,-19
O=C(CSc1nc(O)c(C/C=C/c2ccccc2)c(=O)[nH]1)Nc1cccc(F)c1,4%,-3%,-30%,-13,/,/
Cc1cc(C(=O)Cn2nnc3ccccc3c2=O)c(C)n1Cc1cccs1,29µM*,-5%,18µM*,1,-11,12
COc1cc(NC(=O)c2ccc(F)cc2)c(OC)cc1Cl,-24%,-3%,-8%,-4,7,-1
OC1(c2ccc(F)cc2)CSC(=Nc2cccnc2)N1Cc1ccco1 (configuration not stated),?,/,?,1,-5,10
CC(C)(C)c1ccc(OCc2ccc(C(=O)NN)o2)cc1,?,0%,?,8,-11,34
O=c1oc2ccc3ccccc3c2c2c1SC(C(F)(F)F)C2 (configuration not stated),-26%,35µM*,?,-8,-12,4
COc1cc(C2c3cc4c(cc3C(OC3OC5COC(C)O[C@@H]5C(O)C3O)C3COC(=O)C23)OCO4)cc(OC)c1O (some centres not stated),0.18µM*,/,0.15µM*,/,/,/
Fc1ccccc1Cn1cc(C(=S)N2CCOCC2)c2ccccc21,?,1%,16µM*,3,-25,-1
Cn1c(N)c(C(=O)COC(=O)c2ccc(Cl)c(S(=O)(=O)N3CCCC3)c2)c(=O)n(C)c1=O,?,-1%,-21%,-5,24,-4
CC(C)c1cnc2c(c1SCC(=O)NCc1ccccc1)c(=O)n(C)c(=O)n2C,?,-3%,?,6,/,/
CCN(Cc1ccccc1)S(=O)(=O)c1cc(Br)cc2c1N(C(=O)C1CC1)CC2,10µM*,-4%,8.2µM*,-6,/,/
Cc1cccc(NC(=O)c2sc3nc(-c4ccccc4)cn3c2C)n1,?,?,?,17,-59*,12
CCC(C)[C@H]1CNC(=O)C(=O)N1CCCCC1CCCCC1 (some centres not stated),-24%,-4%,-28%,-7,-2,-20
COc1cc(C(=O)Nc2ccc3c(c2)OCO3)ccc1OCc1c(C)noc1C,17%,/,-28%,12,-9,-3
Cc1cc(Cl)ccc1OC(C)C(=O)Nc1cccc(S(=O)(=O)N2CCOCC2)c1 (configuration not stated),?,0%,?,3,?,8
COc1ccc(CCNC(=O)CCn2c(=O)c3cccn3c3ccc(F)cc32)c(OC)c1OC,13µM*,-9%,8.2µM*,3,-15,9
CCCCC(C)Sc1nc2c([nH]1)c(=S)n(C)c(=O)n2C (configuration not stated),3.7µM*,-2%,5.2µM*,24,-99*,28
CCCNC(=O)CSc1nc2nc(C)c(Cc3ccccc3Cl)c(C)n2n1,?,-13%,?,8,/,/
SMILES,DT40 TDP1 CPT,ClpP mod,DT40 TDP1 no CPT,D3 ag,IL1B secr inh,DRD3 antagonist
O=[N+]([O-])c1ccc(N2CCN(C(=S)c3cccc([N+](=O)[O-])c3)CC2)cc1,15µM*,/,21µM*,-6,-16,-14
COc1ccc2cc([C@H](C)C(=O)N(C)Cc3ccccc3N3CCCC3)ccc2c1,23µM*,/,26µM*,-6,-8,-18
Cc1nc(=S)n(-c2ccccc2)[nH]1,-1%,1%,5%,0,19,-8
Cc1onc(-c2ccccc2)c1C(=O)Nc1sc2c(c1C#N)CCC(C)C2 (configuration not stated),?,?,?,32*,-22,15
Cc1ccc(S(=O)(=O)N2CCCc3cc(NC(=O)c4c(F)cccc4F)ccc32)cc1,?,-9%,?,-11,?,-27
CSC1=N/C(=C\c2ccc(Cl)cc2)C(=O)N1N(C)C,?,/,23µM*,10,/,7
COCCNC(=O)c1ccc(-n2c(SCc3ccncc3)nc3ccccc3c2=O)cc1,-8%,-1%,-28%,-5,-73*,-17
COc1cccc(CNC(=O)C(=O)NCC(c2ccco2)S(=O)(=O)c2ccccc2)c1 (configuration not stated),-27%,-2%,?,-16,/,/
Cc1cc(C)c2[nH]c(=O)c(CN(CC3CCCO3)C(=O)C3CCCO3)cc2c1 (configuration not stated),-14%,?,-7%,-4,-4,-26
COc1ccc(N2CCN(C(=O)COC(=O)c3ccc(OC(F)F)cc3)CC2)cc1,-3%,-2%,11%,-23,-5,0
O=C1CC(N2CCN(C/C=C/c3ccccc3)CC2)C(=O)N1CCc1ccccc1 (configuration not stated),18µM*,-1%,21µM*,-20,-26,?
O=c1[nH]c(SCc2c(F)cccc2Cl)nc2c1CCC2,?,-1%,?,15,/,/
CCOc1ccc(CCNC(=O)c2c(C)noc2C)cc1OCC,0%,0%,-1%,-5,-5,-6
C=CCC[C@H](Cc1ccc(F)cc1)C(=O)OC[C@H](Cc1c[nH]c2ccccc12)NC(=O)[C@@H](CC=C)CC(=O)N[C@@H](CO)Cc1ccccc1,5.8µM*,1%,16µM*,9,69,-10
Cc1c(CN2CCc3c([nH]c4ccccc34)C2C2CCCCC2)cnn1C (configuration not stated),-3%,/,16µM*,-13,-7,-24
Cc1ccc(-n2nc3c(=O)n(CCCC(=O)NCCc4ccccc4C)nc(C)c3c2C)cc1,?,-2%,12µM*,6,?,?
Cc1ccc(S(=O)(=O)NN=C2CCCc3ccccc32)cc1,14%,1%,?,2,21,11
Cc1ccc(S(=O)(=O)N2CCN(C(=O)c3cccc(-n4cccc4)c3)CC2)cc1,16µM*,-2%,?,-7,-8,1

# Screens as filed in PubChem BioAssay.
